ChEMBL document CHEMBL1201862, “PubChem BioAssay data set” (2004)
About 2,100 (0.53%) of roughly 400,000 compounds were called active. Inconclusive results (about 14%) are left out. The rule behind the calls is not given here. Only a selection was taken, and actives are over-represented in it overall.

Target: Ataxin-2 (Homo sapiens) (UniProt Q99700)
Experiment: qHTS for Inhibitors of ATXN expression.
Format: functional

Ataxin-2 (Homo sapiens), sequence (Q99700 whole entry): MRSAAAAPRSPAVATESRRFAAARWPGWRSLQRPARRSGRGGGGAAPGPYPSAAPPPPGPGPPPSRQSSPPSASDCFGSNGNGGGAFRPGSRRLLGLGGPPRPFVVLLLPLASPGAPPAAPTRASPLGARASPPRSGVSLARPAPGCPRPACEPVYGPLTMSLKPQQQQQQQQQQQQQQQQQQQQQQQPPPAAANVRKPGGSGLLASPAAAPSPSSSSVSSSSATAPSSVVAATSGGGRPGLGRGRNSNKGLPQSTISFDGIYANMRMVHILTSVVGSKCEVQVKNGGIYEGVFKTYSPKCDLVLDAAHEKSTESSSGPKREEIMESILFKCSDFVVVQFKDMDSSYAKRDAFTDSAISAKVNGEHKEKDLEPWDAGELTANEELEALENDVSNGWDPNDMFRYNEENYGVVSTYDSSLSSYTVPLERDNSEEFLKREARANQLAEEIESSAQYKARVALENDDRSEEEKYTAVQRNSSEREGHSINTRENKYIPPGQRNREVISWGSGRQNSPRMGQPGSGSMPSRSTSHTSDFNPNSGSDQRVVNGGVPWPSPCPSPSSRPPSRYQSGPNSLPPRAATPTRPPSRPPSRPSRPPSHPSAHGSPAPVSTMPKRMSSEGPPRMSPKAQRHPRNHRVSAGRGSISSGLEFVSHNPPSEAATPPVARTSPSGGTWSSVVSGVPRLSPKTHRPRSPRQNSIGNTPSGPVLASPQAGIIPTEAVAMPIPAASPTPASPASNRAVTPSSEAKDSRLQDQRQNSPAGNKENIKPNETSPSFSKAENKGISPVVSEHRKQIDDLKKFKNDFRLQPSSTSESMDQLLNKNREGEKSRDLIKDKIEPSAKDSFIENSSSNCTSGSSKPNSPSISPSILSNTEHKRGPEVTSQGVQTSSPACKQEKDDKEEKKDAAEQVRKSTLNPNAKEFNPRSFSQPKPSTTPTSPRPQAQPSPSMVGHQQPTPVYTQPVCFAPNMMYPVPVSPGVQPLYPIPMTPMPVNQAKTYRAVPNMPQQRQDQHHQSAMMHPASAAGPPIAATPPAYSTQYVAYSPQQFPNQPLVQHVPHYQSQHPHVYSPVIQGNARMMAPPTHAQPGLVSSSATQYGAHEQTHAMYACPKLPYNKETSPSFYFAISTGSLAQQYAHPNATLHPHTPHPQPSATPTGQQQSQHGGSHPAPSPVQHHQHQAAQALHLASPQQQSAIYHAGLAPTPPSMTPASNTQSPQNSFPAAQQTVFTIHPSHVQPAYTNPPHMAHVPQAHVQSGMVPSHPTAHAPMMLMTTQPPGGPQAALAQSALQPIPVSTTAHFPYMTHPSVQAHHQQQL

Structure (SMILES) | Potency
CCOC(=O)c1nc(S(C)(=O)=O)ncc1Cl | 39.8 µM (active)
CN(C)/C=N/c1nc2nccc(-c3cccs3)n2n1 | inactive
CCCCCNCC(=O)Nc1cccc(C(=O)Nc2cccc(C(F)(F)F)c2)c1 | 26.7 µM (active)
Cc1ccc(Cn2c(C(=O)O)c(CNCCc3ccco3)c3ccc(C)cc32)cc1 | 39.8 µM (active)
Nc1ccc(SCc2nc3cccc4c3n2CCC4)cc1 | inactive
COc1cc(C(=O)OC(C)C(=O)NC(=O)NC2CCCCC2)ccc1OC(F)F (centres undefined) | inactive
COc1ccccc1-c1nnc(Sc2nc([N+](=O)[O-])nn2C)o1 | 11.2 µM (active)
COc1cccc(C(=O)/C=C2\Sc3ccccc3N2C)c1 | inactive
CCn1c(=N)c(C(=O)NC2CCCCC2)cc2c(=O)n3cc(C)ccc3nc21 | inactive
NNC(=O)c1oc2ccccc2c1-n1cccc1 | inactive
CCN(CC)CCNC(=O)c1ccc(NC(=O)c2cn(-c3ccccc3)nc2-c2cccs2)cc1 | 39.8 µM (active)
O=C1OCCN1C(=O)[C@H]1[C@H](c2ccc(Cl)cc2)C(c2ccccc2)=NN1c1ccc(Br)cc1 | inactive
CCOc1ccccc1NC(=O)c1c(NC(=O)Cc2ccc(OC)cc2)sc2c1CCC2 | 25.1 µM (active)
CC1=CC(=O)C=C(C)C1=NOC(=O)/C=C\c1ccccc1 | inactive
CN(C)c1ccc(-c2[nH]nc(O)c2NC(=O)c2ccccn2)cc1 | 25.1 µM (active)
CCCN1C(=O)/C(=C/c2c(N3CCNC(=O)C3CC(=O)OCC)nc3c(C)cccn3c2=O)SC1=S (centres undefined) | inactive
CCCC(O)(CCC)C(=O)NN(C(=O)CCl)c1cccc(C)c1 | 21.2 µM (active)
COc1ccccc1NC(=O)N1CCN(c2ccc3nnc(-c4ccc(F)cc4)n3n2)CC1 | 25.1 µM (active)
Cc1c(O)c(CN2CCCCC2)cc2c3c(c(=O)oc12)CCC3 | inactive
CCOC(=O)c1sc(-c2ccc(Cl)cc2Cl)nc1O | inactive
Cc1ccc(CC2(OCCN(C)C)CCC(C(C)(C)C)CC2)cc1 (centres undefined) | 42.3 µM (active)
CCN(CC)c1ccc2cc(NC(=O)CCC(=O)O)c(=O)oc2c1 | inactive
CC[n+]1c(/C=C/C=C/N(C(C)=O)c2ccccc2)sc2ccccc21 | 35.5 µM (active)
O=C(Cn1c(SCCOc2ccc(Cl)cc2)nc2ccccc21)N1CCCCC1 | 39.8 µM (active)

Structure (SMILES) | Potency
O=[N+]([O-])c1ccccc1S(=O)(=O)N1CCN(Cc2ccccc2)CC1 | inactive
CCOC(=O)c1cc(-c2ccccc2)nc2nc(N3CCCCC3)sc12 | inactive
COC(=O)c1ccc(NC(=O)c2cccc(C)c2)cc1 | inactive
COc1ccc(CCN(C)C(=O)c2cc(=O)c3ccccc3o2)cc1OC | inactive
O=C(NCc1ccc(F)cc1)c1cccc2c1C(=O)c1ccc(N3CCC(Cc4ccccc4)CC3)cc1S2(=O)=O | inactive
COc1ccc(/C=C/C(=O)Oc2ccc(/C=N/NC(=O)c3ccccc3)cc2)cc1OC | 31.6 µM (active)
Cc1cccn2c(=O)c3cc(S(=O)(=O)c4ccc(F)cc4)c(=N)n(Cc4ccco4)c3nc12 | inactive
O=C(Nc1ccccc1)N1CCN(C2c3ccccc3-c3ccccc32)CC1 | inactive
N#C/C(=C\c1ccc(N2CCCCC2)o1)C(=O)Nc1cccc(Br)c1 | inactive
COC(=O)c1cc2c(s1)-c1cc(F)ccc1OC2 | inactive
COC(=O)CS(=O)(=O)c1nnc([C@H](Cc2ccccc2)NC(=O)OC(C)(C)C)o1 | 39.8 µM (active)
CSc1nsc(SCC(=O)Nc2ccccc2C(N)=O)n1 | inactive
CC(=O)Oc1ccc2cc(-c3ccccc3)c(=O)oc2c1 | inactive
O=C(COC(=O)c1ccccc1C(=O)c1ccc(Cl)c([N+](=O)[O-])c1)NC1CCCCCC1 | 35.5 µM (active)
C#CCOCCOCCOCCNc1nc(N2CCN(C(=O)CCCCCCCCCCNC(=O)Cn3cc(CCCCCN)nn3)CC2)nc(N2CCN(C(=O)CCCCCCCCCCNC(=O)[C@@H]([C@H](C)O)n3cc(C)nn3)CC2)n1 | 28.2 µM (active)
O=C(Cn1ncc(Cl)c(Cl)c1=O)NCC1CCCCC1 | 31.6 µM (active)
CC(C)N1CCC(N2CCN(Cc3cccc4nonc34)CC2CCO)CC1 (centres undefined) | inactive
COc1cccc(/C=N/NC(=O)c2ccc(=O)n(C)c2)c1O | inactive
CCOc1ccc(C(=O)c2oc3ccccc3c2NC(=O)c2cc(-c3ccccc3)on2)cc1 | inactive
CCc1ccc(-c2cc(C(F)(F)F)n3nc(C(=O)Nc4cnn(Cc5ccccc5C)c4)cc3n2)s1 | inactive
O=C(CNC(=O)c1ccc(Br)o1)NCC1CCCCC1 | inactive
Cc1nc(N2CCN(c3ccccc3F)CC2)nc(O)c1C | inactive
CN(C)c1ccc(/C=C2\Oc3ccc(C#Cc4cccc(N)c4)cc3C2=O)cc1 | inactive
O=C(Nc1ccc2oc(=O)ccc2c1)c1ccc(-c2cccc([N+](=O)[O-])c2)o1 | 39.8 µM (active)

Structure (SMILES) | Potency
C=CCC[C@H](Cc1ccc(F)cc1)C(=O)OC[C@@H](NC(=O)[C@@H](CC=C)CC(=O)N[C@@H](CO)Cc1ccccc1)C(C)(C)C | 39.8 µM (active)
CCCc1cc(=O)oc2c(CN3CCCC3)c(O)c(Cl)cc12 | inactive
O=C(CSc1nnc(O)n1CCc1ccccc1)NC1CCCC1 | inactive
COc1ccc(C(=O)c2sc3nc(C)cc(-c4cccs4)c3c2N)cc1 | inactive
CCOC(=O)C1=C(COc2ccccc2)NC(=O)NC1c1ccc2ccccc2c1 (centres undefined) | 35.5 µM (active)
Cc1ccnc(NC(=O)CCC(=O)N(CC(=O)NC2CCCCC2)C2CCCC2)c1 | inactive
Nc1cc2sc(-c3ccc(C(=O)O)cc3)nc2cc1Cl | inactive
CNc1ccc(N=Nc2cc[n+]([O-])cc2C)cc1C | 28.2 µM (active)
N#CC1=C(N)Oc2c(oc(CO)cc2=O)C1c1ccccc1[N+](=O)[O-] (centres undefined) | inactive
CC(C)=CC(=O)Nc1cccc(S(=O)(=O)NC2=NCCCCC2)c1 | inactive
COc1cc(/C=C2\C=CC(=O)O2)cc(OC)c1 | inactive
CCOC(=O)c1cc2c(=O)n3ccccc3nc2n(CC2CCCO2)/c1=N\C(=O)c1ccccc1F (centres undefined) | inactive
O=C(N=Nc1c(O)[nH]c2ccc(Br)cc12)c1ccccc1-n1cccc1 | 17.8 µM (active)
Cc1ccc(-c2nc3n(n2)C(c2ccccc2C)C=C(c2ccc(Cl)cc2)N3)cc1 (centres undefined) | inactive
CCN(CC)S(=O)(=O)c1ccc(C(=O)OCCN2C(=O)c3cccc4c(N5CCOCC5)ccc(c34)C2=O)cc1 | inactive
CCOc1ccc(C2C(C(=O)OC)=CN(CCOC)C=C2C(=O)OC)cc1 | inactive
O=[N+]([O-])c1ccc2c(c1)c1ccccc1n2CCO | inactive
Nc1c(C(=O)c2ccccc2)sc2nsc(SCCN3CCOCC3)c12 | inactive
N#C/C(=C\c1ccc(-c2ccccc2C(=O)O)o1)c1nc2ccccc2[nH]1 | inactive
Nc1c(C(=O)Nc2ccc(F)cc2)sc2nc(-c3ccco3)ccc12 | inactive
COC(=O)c1cc2c(=O)n3ccccc3nc2n(Cc2cccnc2)c1=N | inactive
CNC(=O)COC(=O)/C=C/c1nc2ccccc2s1 | inactive
O=c1cc(-c2ccccc2)[nH]n1-c1ccc([N+](=O)[O-])cc1 | 20 µM (active)
CC(C)CNC(=O)COC(=O)c1c2c(nc3ccccc13)/C(=C\c1cccs1)CC2 | inactive

Structure (SMILES) | Potency
Cc1cc(N(C)Cc2ccccc2)nc2cc(O)ccc12 | inactive
O=C1OCCN1C(=O)[C@H]1[C@H](c2ccccc2)C(c2cccc(Cl)c2)=NN1c1ccccc1 | inactive
Cn1c(O)c(/C=N/NC(=O)c2cc3ccccc3cc2O)c2ccccc21 | inactive
CCCCCCn1c(=O)n2n(c1=O)[C@@H]1CN(S(=O)(=O)c3ccc(C)cc3)C[C@]1(O)[C@@H](OC(=O)NCc1ccccc1F)C2 | 35.5 µM (active)
O=C1[C@H](Cc2ccccc2)NCC=CC[C@@H](c2ccc(Cl)cc2)N1Cc1ccccc1 | 35.5 µM (active)
O=C1C(Br)=C(c2ccccc2)C(c2ccccc2)=C1c1ccccc1 | 39.8 µM (active)
Cc1cc(C(=O)CCl)c(C)n1-c1cccc(S(=O)(=O)N2CCOCC2)c1 | 21.2 µM (active)
CCS(=O)(=O)c1ncc(Cl)c(C(=O)Nc2ccc(C)cc2)n1 | 35.5 µM (active)
O=C(Nc1cccc(-c2cn3ccccc3n2)c1)c1cccc(Cl)c1 | 39.8 µM (active)
Cc1cc(=O)n2c(n1)SCOC2 | inactive
O=C(NCc1ccccn1)C(=O)C1C(=O)Nc2ccccc21 (centres undefined) | inactive
CC(=O)n1c(/C=N/c2ccccc2)c(O)c2ccccc21 | inactive
CC1C(=O)C(C)C(c2cc(Cl)ccc2O)NC1c1cc(Cl)ccc1O (centres undefined) | 39.8 µM (active)
Cc1sc(N)c(C(=O)c2ccccc2)c1C | inactive
CC(=O)Nc1cc(OC(C)=O)c2nonc2c1OC(C)=O | 39.8 µM (active)
COc1ccc(C(=O)N2CCOC2CNC(=O)C(=O)NCc2ccc3c(c2)OCO3)cc1 (centres undefined) | inactive
CCN(CC(=O)Nc1cc(Cl)ccc1C)C(=O)C1CCCCC1 | inactive
Clc1ccc2oc(-c3ccccc3)cc(=NCCCN3CCOCC3)c2c1 | inactive
COCCn1c(N)c(C(=O)NCC2CCCO2)c2nc3ccccc3nc21 (centres undefined) | inactive
COc1ccccc1NC(=O)Nc1nnc(Cc2ccc(F)cc2)s1 | inactive
CC1CCN(c2ccc3c(c2)S(=O)(=O)c2ccccc2C3=O)CC1 | inactive
Cc1nn(-c2ccccc2)c(N2CCCC2)c1/C=N/Nc1ccc(S(=O)(=O)Nc2ccccc2)cc1[N+](=O)[O-] | 31.6 µM (active)
